High-throughput results (PubChem)
IL-1B inflam inh – qHTS for Inhibitors of Inflammasome Signaling: IL-1-beta AlphaLISA Primary Screen | hit rate 4.7% among 360,000 | THP-1 LPS/ATP IL-1B secretion, AlphaLISA, 16 h; stronger effect = lower value | activity change, % at 57.5 µM; in the data active = activity change below about -50%; inconclusive = mostly about -30% to -49%
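Secreted IL-1B measured by AlphaLISA bead assay after 16 h compound exposure of THP-1 cells; compounds (final up to 57.5 uM) added 1 h before LPS (250 ng/mL) and ATP (1.25 mM) stimulation; lower signal means less secretion.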
DT40 TDP1 CPT – qHTS for Inhibitors of human tyrosyl-DNA phosphodiesterase 1 (TDP1): qHTS in cells in presence of CPT. chicken DT40 Tdp1-/-;hTDP1 cells + 20 nM CPT, ATP luminescence, 48 h. Potency, µM (doses to about 46.2 µM), inactives show top-dose activity change, negative = growth inhibition, usual class: inhibitors. hit rate 12% among 420,000. AID 686979, 2013; note: potency is the fitted concentration of half-maximal effect; nearly all actives have a fitted effect of over 55% in size
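Chicken DT40 Tdp1-/- cells stably complemented with human TDP1 were seeded at 400 cells/well in medium containing 20 nM camptothecin, exposed to pin-transferred compounds, and grown at 37 °C for at least 48 hr. Viability was read as ATP luminescence.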
DT40 TDP1 no CPT – qHTS for Inhibitors of human tyrosyl-DNA phosphodiesterase 1 (TDP1): qHTS in cells in absence of CPT; hit rate 15% among 420,000; DT40 Tdp1-/- hTDP1 cells, no CPT, ATP luminescence, 48 h; Potency, µM (highest dose often 46.2 µM), for the others: at the top dose activity change, negative = growth inhibition, hits mostly inhibitors; note: potency is the fitted concentration of half-maximal effect; nearly all actives have a fitted effect of over 55% in size
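Compound effects on proliferation are scored in DT40 Tdp1-/-;hTDP1 cells in the absence of CPT. ATP levels (CellTiter-Glo luminescence) are recorded after a ≥48 hr, 37 °C incubation.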
HT1080-NT tox – qHTS for induction of synthetic lethality in tumor cells producing 2HG: qHTS for the HT-1080-NT fibrosarcoma cell line; HT-1080-NT fibrosarcoma viability, CellTiter-Glo ATP luminescence, 48 h; Potency, µM (titrated, usually from 46.1 µM), for inactives: at the highest dose activity, negative = less viability, hits mostly cytotoxic; hit rate 1.6% among 360,000;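 note: NT is the 2HG producing partner of a matched IDH1 knockdown line; potency is the fitted concentration of half-maximal effect; 0% = DMSO-treated cells and -100% = media-only wells without cells; nearly all actives have a fitted effect of over 55% in size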
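Luminescent CellTiter-Glo readout after 48 hours of compound exposure at 37 degrees C defined viability of HT-1080-NT cells. Activity was normalized to DMSO wells and cell-free media wells; concentration-response curves were fitted and assigned curve classes.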
HT1080 IDH1KD tx – qHTS for induction of synthetic lethality in tumor cells producing 2HG: qHTS for the HT-1080-IDH1KD cell line. HT-1080 IDH1 knockdown viability, ATP luminescence, 48 h. Potency, µM (top dose mostly 46.1 µM), without a hit: top-dose activity, negative = toxicity, usual class: cytotoxic. hit rate 2% among 360,000;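 note: potency is the fitted concentration of half-maximal effect; 0% = DMSO wells and -100% = cell-free medium wells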
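Knockdown cells (IDH1KD HT-1080) received compounds 2 h after plating at 750 cells/well and were kept 48 h at 37 °C in 5% FBS RPMI. A CellTiter-Glo luminescence read gave % activity for curve fitting.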
Numbers without * were called inactive; ? = inconclusive; nt = no result shown; [ ] = remark or other dose. Shown are actives, neighbours in structure and some others; about 19% of the full set was active somewhere. Unless noted, calls come from the whole dose curve; as a rule, active = well fitted curve in the direction sought with a large enough effect; inconclusive = small, poorly fitted or top-dose-only effect, or another doubt; inactive = no such curve, though single readings can be large; an effect the other way counts as inactive or inconclusive. Unless noted, % is set by controls: 0 for no effect and ±100 for the full control effect.

SMILES	IL-1B inflam inh	DT40 TDP1 CPT	DT40 TDP1 no CPT	HT1080-NT tox	HT1080 IDH1KD tx
CCCCNC(=O)C(NC(=O)c1cccs1)C(=O)c1ccccc1 (centres undefined)	5	-2%	1%	12%	20%
CCCNC(=O)c1cc2n(n1)CCCN(Cc1ccc(F)cc1)C2=O	nt	0%	4%	nt	nt
CCC1CN(CC(=O)NCc2ccc3c(c2)OCO3)Cc2ccc(Cl)cc2O1 (centres undefined)	nt	3%[9.04 µM]	-36%	nt	nt
Cc1ccc(-n2nc3c(=O)n(CCCC(=O)NC(C)c4ccccc4)nc(C)c3c2C)cc1 (centres undefined)	nt	-23%	?	nt	nt
CCOc1c(Cl)cc(/C=N/NC(N)=S)cc1OC	155	?	23µM*	1%	2%
CCN1CCc2c(sc(NC(=O)c3ccc(S(=O)(=O)N4CCOCC4)cc3)c2C(N)=O)C1	?	?	?	-7%	6%
CCC(C)(NC=O)C(=O)Nc1c(C)cccc1C (centres undefined)	-12	6%	1%	21%	17%
NNC(=O)c1sc2nc(N3CCOCC3)c3c(c2c1N)CCCC3	-12	-29%	?	-4%	-28%
COc1ccc(C)cc1NC(=O)CSc1nc2ccccc2nc1N1CCCC1	11	?	21µM*	0%	0%
c1nc(C2CCCCC2)cc2cc3c(cc12)OCO3	30	?	21µM*	15%	17%
Cc1ccc(CN2C(=O)c3ccccc3Sc3ccc(C(=O)NCCN4CCOCC4)cc32)cc1	-16	?	?	12µM*	9.2µM*
CCCS(=O)(=O)NC(=O)C1(C)CCCN(C(=O)c2ccc(OC)cc2OC)C1 (centres undefined)	32	-15%	-13%	?	14%
CC(C)c1ccccc1NC(=O)COC(=O)c1c2c(nc3ccccc13)CCN(Cc1ccccc1)C2	-17	?	10µM*	?	?
Cc1onc(-c2ccccc2Cl)c1C(=O)Nc1cccc(S(=O)(=O)NC2=NCCC2)c1	28	0%	-20%	15%	10%
COc1ccccc1NS(=O)(=O)c1ccc(OC)c([N+](=O)[O-])c1	0	1%	-13%	0%	5%
Cc1ccc(F)c(S(=O)(=O)NC(=O)C2(C)CCN2C(=O)Cc2ccsc2)c1 (centres undefined)	15	10%	-3%	13%	14%
COC(=O)c1sccc1-n1cc2c(c1-c1ccccc1)c(=O)n(C)c(=O)n2C	2	?	21µM*	5%	4%
Cc1cc(C)cc(NC(=O)Nc2cccnc2)c1	-20	?	1%	6%	9%
Cc1ccc(C2c3[nH]c4ccccc4c3C[C@H]3C(=O)N(c4ccccc4C(=O)NCCCN4CCOCC4)C(=O)N23)cc1 (some centres undefined)	-23	12µM*	?	?	29µM*
CCc1ccc(N2CC(C(=O)N/N=C/c3cc([N+](=O)[O-])ccc3O)CC2=O)cc1 (centres undefined)	165	?	?	-13%	-23%
O=C(NC1CCCCCC1)C1CCN(c2nc3ccccc3o2)CC1	18	?	16µM*	-1%	8%
Cc1ccc(C(=O)c2coc3ccc(O)cc23)cc1	-6	?	?	-1%	4%
CCCSc1ncc(Cl)c(C(=O)NCc2ccc(OC)cc2)n1	nt	-13%	?	nt	nt
O=c1c(O)c(-c2ccc(O)cc2)oc2cc(O)ccc12	nt	27µM*	30µM*	nt	nt
CCC(C)c1ccccc1NC(=O)C(C)N(C)Cc1cccc(OC)c1 (centres undefined)	-6	?	16µM*	-19%	-24%
